The whole screen tested about 58,000 compounds, of which about 3,400 (5.9%) were called active. For the sample, actives were picked, then their nearest neighbours and some compounds at random. Unmarked numbers belong to inactive results.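 How the source made its calls: active means luminescence count or its row- and column-corrected plate score outside the 99.7% band of the plate's sample wells, on either side; inactive means the rest.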

This experiment deals with D(1A) dopamine receptor (Homo sapiens) (UniProt P21728). Briefly: D1 CRE-luciferase signal change, two-sided – cell-based, HEK293 D1, dopamine EC30, D1 allosteric modulator project, primary screen (AID 641). As to conditions: dopamine EC30 potentiation, at 10 µM, actives deviate in either direction.
D(1A) dopamine receptor (Homo sapiens), sequence (P21728 whole entry, looked up): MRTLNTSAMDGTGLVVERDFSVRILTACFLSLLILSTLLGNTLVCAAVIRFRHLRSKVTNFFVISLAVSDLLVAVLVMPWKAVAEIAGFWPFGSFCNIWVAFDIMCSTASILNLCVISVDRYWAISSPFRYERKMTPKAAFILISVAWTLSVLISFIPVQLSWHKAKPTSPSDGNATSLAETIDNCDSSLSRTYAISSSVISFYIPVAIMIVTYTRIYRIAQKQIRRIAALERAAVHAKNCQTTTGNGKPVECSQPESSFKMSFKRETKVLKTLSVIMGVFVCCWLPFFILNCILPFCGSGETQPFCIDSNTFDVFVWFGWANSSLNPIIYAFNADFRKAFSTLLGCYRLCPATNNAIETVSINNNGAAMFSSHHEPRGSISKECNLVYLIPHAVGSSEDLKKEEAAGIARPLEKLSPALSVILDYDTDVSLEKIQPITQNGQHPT
As to `COc1ccc(N2CCN(CCNC(=O)c3nnc(Cc4c(F)cccc4Cl)o3)CC2)cc1`, the B-score was -1.8. For `CCCc1nc2ccccc2c(C(=O)OCc2nnc(-c3cc(OC)c(OC)c(OC)c3)o2)c1CC` the value was 2.19; for `O=C1Nc2c(Br)cc(Br)cc2C1(O)N1CCOCC1` (stereo not given), 0.955; for `Cc1ccc(S(=O)(=O)NC(C)C(=O)Nc2ccccc2C(=O)N2CCCC2)cc1` (stereo not given), -1.42.

In the case of `COc1ccc(-c2nn3c(-c4ccccc4)nnc3s2)cc1OC`, the B-score is 8.24 (active). Consider `Cn1c2ccccc2c2c(C(=O)N3CCN(c4ccc(F)cc4)CC3)cn(C3CCCC3)c(=O)c21`, for which the B-score was 0.395. As for `c1ccc(-n2ncc(-c3nn[nH]n3)n2)cc1`, the B-score was -1.26. Then `Fc1c(F)c(C(F)(F)F)c(F)c(F)c1N1CCN(c2ccc3nnc(C(F)(F)F)n3n2)CC1`, with 0.11; and `CCCC(=O)N=c1sc2cccc(F)c2n1C`, with 0.69; and `CC1(C)CC(=O)C=C(NCc2ccncc2)C1`, with 0.0608. As for `COc1ccc(CCNC(=O)c2ccco2)cc1`, the B-score is 1.58. As to `O=C(CN1CCOCC1)Nc1c(-c2ccccc2)c2cc(Br)ccc2[nH]c1=O`, the B-score is 2.41.

With `CCc1ccc(-c2nnn(Cc3nn[nH]n3)n2)cc1`, the B-score was -0.837. As for `COc1ccc(CCNS(=O)(=O)c2ccc(F)cc2)cc1OC`, the B-score is 3.09. For `CCc1nc2ccccc2n(CCOCCOCCn2c(=O)c(CC)nc3ccccc32)c1=O` the value was 2.08. Regarding `COc1ccc(C2=CC(c3cccc(OC)c3)n3nnnc3N2)cc1` (stereo not given), the B-score was 1.89. As to `COC(=O)c1ccc(/C=N\n2c(C)nnc2C)cc1`, the B-score was -1.78. For `c1ccc(-c2cc(-c3nnc4sc(-c5ccccn5)nn34)[nH]n2)cc1` the value was -0.359; for `O=C(CN1CCOCC1)Nc1cc(Cl)ccc1Cl`, -0.306. For `Cc1ccc(-c2nn(-c3ccccc3)cc2CN(Cc2ccccc2)C(=O)CCC(=O)O)o1` the value was 13.6 (active); for `CC(C)(CNCC(O)c1ccccc1)N1CCOCC1` (stereo not given), 0.153; for `c1ccc(-c2[nH]ncc2-c2nc3ccccc3[nH]2)cc1`, 0.738.

As to `Cc1ccccc1OCC(=O)Nc1ccc(N2CCN(C(=O)C(C)C)CC2)c(Cl)c1`, the B-score is -0.399.

Turning to `COC(=O)c1cc(OC)c(OC)cc1NC(=O)C1CCCO1` (stereo not given), the B-score is 3.46. For `CCC(=O)N1CCc2cc(S(=O)(=O)NC(C(=O)N3CCc4ccccc4C3)C(C)C)ccc21` (stereo not given) the value was 1.68; for `O=C(NCc1ccccn1)c1ccc2nc(-c3ccco3)c(-c3ccco3)nc2c1`, 7.64 (active).

With `COc1ccc(CCNC(=O)CCn2c(=O)oc3ccccc32)cc1OC`, the B-score was 6.86 (active).

`COc1ccccc1NC1=NC2(CCCC2)N=C(N)N1`: the B-score is -3.14 (active). For `COCCn1c(-c2ccc(OC)c(OC)c2)nc2ccccc21` the value was 1.2. In the case of `CCOC(=O)C1=C(C)NC(=O)N(C(C)=O)C1c1ccc(Cl)cc1` (stereo not given), the B-score was -0.258. Then `C=CCNc1nc(C)nc(OC)n1`, with 0.422. Then `c1coc(-c2nc3nc4ccccc4n3nc2-c2ccco2)c1`, with 2.64 (active); and `CCOc1cccc(=O)c2c(C)n(CC3CCCO3)c(C)c12` (stereo not given), with 0.961. Then `CCCC(C(=O)N1CCOCC1)N1C(=O)C2C3C=CC(C3)C2C1=O` (stereo not given), with -0.388.

In the case of `COc1cccc(NC(=O)CN(C)S(=O)(=O)c2ccc(C)cc2)c1`, the B-score was -0.881. For `COc1cccc(N2C(=O)C3CCCN3C2c2ccc(F)cc2)c1` (stereo not given) the value was 0.0389; for `Cn1c(/C(C#N)=C2/CCCCCN2)nc2ccccc21`, 11.4 (active). For `O=C(c1ccc2c(c1)OCCO2)C1CCN(S(=O)(=O)c2cccc(F)c2)CC1` the value was 0.0652; for `O=C(O)c1cc(S(=O)(=O)N2CCCCCC2)c(Cl)cc1Cl`, -0.949; for `c1ccc2c(NCC3CCCO3)nc(-c3ccncc3)nc2c1` (stereo not given), 6.75 (active). For `CCOc1ccccc1N(CC(=O)Nc1ccccc1C(=O)OC)S(C)(=O)=O` the value was 0.461. As to `CCCC(=O)C1=C(N(C)c2ccccc2)CC(C)(C)C(C(=O)OC)C1=O` (stereo not given), the B-score is 0.78. Then `Cc1ccccc1Cn1c(=O)[nH]c2ccccc21`, with -0.259. As to `CCOC(=O)[C@H]1CCC[C@@H](NS(=O)(=O)c2ccc(NC(C)=O)cc2)C1`, the B-score was -0.0967.

Regarding `O=C(CSc1ncccn1)NCCc1ccccc1`, the B-score was 0.879.

For the molecule `CCOc1ccccc1NC(=O)C1CCN(S(=O)(=O)c2c(C)nn(C)c2C)CC1`, the B-score was -0.536. For `COc1ccc(NC(=O)c2cccc(NC(=O)c3ccco3)c2)c(OC)c1` the value was -0.0282. For `Nc1ccc(S(=O)(=O)NC(=O)c2ccccc2)cc1` the value was 31.8 (active); for `Cc1noc(NS(=O)(=O)c2ccc(N3CC(O)=C(c4ccccc4)C3=N)cc2)c1C`, 0.215. For `Cc1onc(-c2ccccc2)c1C(=O)N1CCOCC1` the value was -1.43; for `CCc1ccc2oc(-c3ccc(N)cc3)nc2c1`, -5.51 (active); for `O=C(Cn1cnc2c(nnn2Cc2ccc(F)cc2)c1=O)NCc1ccc2c(c1)OCO2`, -1.24. In the case of `COC(=O)c1nc(NC(=O)c2ccc(Cl)cc2)n[nH]1`, the B-score is -0.0452. With `COCCNCCOCCOc1cccc(OC)c1`, the B-score was -0.824. Then `FC(F)(F)c1nnc2sc(-c3ccco3)nn12`, with 0.0156; and `CCOC(=O)/C=c1\s/c(=C\c2ccccc2OC)c(=O)n1CC(=O)N1CCOCC1`, with 4.29 (active). For `CCOC(=O)c1cc2ccccc2nc1C` the value was 0.135; for `O=C(c1cc(-c2cccc(O)c2)on1)N1CCc2ccccc2C1`, -0.88.

Regarding `FC(F)(F)c1cc(-c2ccco2)nc(N2CCOCC2)n1`, the B-score was 17 (active). For the molecule `COc1ccc(-c2nc(CS(=O)CC(=O)N3CCc4ccccc4C3)c(C)o2)cc1` (stereo not given), the B-score was -0.182. For `O=C(Oc1ccccc1)c1ccc2nccnc2c1` the value was 0.299; for `COc1ccc(C(=O)Cn2nnc(-c3ccc(N4CCOCC4)cc3)n2)cc1OC`, 0.758; for `COc1ccc(S(=O)(=O)N2CCOCC2)cc1C(=O)Nc1nc2ccccc2s1`, -0.687. Then `Cc1ccc(CNC(=O)CCCNC(=O)c2ccc(Cl)cc2)n1C`, with -1.3; and `C/C(Cl)=C\Cn1c(Nc2cccc(C)c2)nc2c1c(=O)n(C)c(=O)n2C`, with 13.2 (active).
